Data from ChEMBL document CHEMBL1961873, “Compounds: GSK PKIS; Assays: Nanosyn kinase panel” (2012).

Tests used:
[1] = target: T1, Serine/threonine-protein kinase Nek9 (Homo sapiens) (UniProt Q8TD19); details: at 1 µM;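 also: each value is a mean percent inhibition of NEK9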
T1 sequence (whole entry): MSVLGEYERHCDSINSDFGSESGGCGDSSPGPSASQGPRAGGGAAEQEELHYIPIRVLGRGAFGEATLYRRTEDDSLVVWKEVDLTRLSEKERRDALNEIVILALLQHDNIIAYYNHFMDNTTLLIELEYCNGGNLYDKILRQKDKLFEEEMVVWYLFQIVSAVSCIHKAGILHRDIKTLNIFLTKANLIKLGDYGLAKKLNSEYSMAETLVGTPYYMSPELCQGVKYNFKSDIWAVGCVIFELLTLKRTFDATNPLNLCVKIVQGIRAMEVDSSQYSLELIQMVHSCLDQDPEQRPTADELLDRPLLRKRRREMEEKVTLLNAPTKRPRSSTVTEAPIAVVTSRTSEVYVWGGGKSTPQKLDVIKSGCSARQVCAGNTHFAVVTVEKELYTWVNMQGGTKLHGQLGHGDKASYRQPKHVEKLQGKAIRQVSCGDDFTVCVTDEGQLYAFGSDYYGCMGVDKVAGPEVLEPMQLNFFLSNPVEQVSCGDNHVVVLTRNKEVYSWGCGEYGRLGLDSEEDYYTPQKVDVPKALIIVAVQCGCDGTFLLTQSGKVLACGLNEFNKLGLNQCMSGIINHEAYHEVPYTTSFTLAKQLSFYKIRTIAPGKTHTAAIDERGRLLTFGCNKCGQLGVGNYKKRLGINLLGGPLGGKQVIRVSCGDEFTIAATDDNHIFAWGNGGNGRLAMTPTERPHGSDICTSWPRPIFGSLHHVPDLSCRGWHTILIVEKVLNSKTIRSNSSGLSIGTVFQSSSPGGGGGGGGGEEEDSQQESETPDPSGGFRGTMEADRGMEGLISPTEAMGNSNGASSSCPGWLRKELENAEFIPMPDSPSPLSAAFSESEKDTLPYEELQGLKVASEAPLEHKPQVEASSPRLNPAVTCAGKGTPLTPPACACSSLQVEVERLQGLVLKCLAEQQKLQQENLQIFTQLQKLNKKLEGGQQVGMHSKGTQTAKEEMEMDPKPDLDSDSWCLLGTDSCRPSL

[2] = target: Serine/threonine-protein kinase PLK1 (Homo sapiens) (UniProt P53350); details: at 0.1 µM
[3] = target: Serine/threonine-protein kinase PLK1 (Homo sapiens) (UniProt P53350); details: at 1 µM
[4] = target: T2, Dual specificity protein kinase TTK (Homo sapiens) (UniProt P33981); details: at 0.1 µM
T2 sequence (whole entry): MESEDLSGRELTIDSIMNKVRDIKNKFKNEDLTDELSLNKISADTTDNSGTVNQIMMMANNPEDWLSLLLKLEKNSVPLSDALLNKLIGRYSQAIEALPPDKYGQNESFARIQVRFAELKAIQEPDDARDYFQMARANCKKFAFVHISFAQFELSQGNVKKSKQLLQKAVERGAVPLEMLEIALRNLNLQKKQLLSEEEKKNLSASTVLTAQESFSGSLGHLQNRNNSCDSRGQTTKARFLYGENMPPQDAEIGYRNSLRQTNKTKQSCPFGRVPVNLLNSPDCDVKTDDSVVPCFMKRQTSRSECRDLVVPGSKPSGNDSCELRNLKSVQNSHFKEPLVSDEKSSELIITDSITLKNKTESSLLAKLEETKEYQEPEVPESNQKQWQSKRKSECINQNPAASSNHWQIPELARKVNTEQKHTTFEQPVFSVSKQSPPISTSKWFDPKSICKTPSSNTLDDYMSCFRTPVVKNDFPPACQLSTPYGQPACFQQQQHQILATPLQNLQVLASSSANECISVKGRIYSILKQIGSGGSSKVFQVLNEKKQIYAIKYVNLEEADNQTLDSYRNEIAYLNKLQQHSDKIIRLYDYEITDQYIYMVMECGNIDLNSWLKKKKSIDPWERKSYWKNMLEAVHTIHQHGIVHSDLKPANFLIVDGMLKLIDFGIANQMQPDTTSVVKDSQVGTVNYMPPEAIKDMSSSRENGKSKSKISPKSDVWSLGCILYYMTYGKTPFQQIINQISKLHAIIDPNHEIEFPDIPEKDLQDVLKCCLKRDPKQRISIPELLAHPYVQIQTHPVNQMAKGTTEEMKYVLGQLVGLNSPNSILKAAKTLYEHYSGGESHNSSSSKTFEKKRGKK

[5] = test system: T3, Receptor-type tyrosine-protein kinase FLT3 (Homo sapiens), P36888 [D835Y]; details: at 1 µM
T3 sequence (whole entry): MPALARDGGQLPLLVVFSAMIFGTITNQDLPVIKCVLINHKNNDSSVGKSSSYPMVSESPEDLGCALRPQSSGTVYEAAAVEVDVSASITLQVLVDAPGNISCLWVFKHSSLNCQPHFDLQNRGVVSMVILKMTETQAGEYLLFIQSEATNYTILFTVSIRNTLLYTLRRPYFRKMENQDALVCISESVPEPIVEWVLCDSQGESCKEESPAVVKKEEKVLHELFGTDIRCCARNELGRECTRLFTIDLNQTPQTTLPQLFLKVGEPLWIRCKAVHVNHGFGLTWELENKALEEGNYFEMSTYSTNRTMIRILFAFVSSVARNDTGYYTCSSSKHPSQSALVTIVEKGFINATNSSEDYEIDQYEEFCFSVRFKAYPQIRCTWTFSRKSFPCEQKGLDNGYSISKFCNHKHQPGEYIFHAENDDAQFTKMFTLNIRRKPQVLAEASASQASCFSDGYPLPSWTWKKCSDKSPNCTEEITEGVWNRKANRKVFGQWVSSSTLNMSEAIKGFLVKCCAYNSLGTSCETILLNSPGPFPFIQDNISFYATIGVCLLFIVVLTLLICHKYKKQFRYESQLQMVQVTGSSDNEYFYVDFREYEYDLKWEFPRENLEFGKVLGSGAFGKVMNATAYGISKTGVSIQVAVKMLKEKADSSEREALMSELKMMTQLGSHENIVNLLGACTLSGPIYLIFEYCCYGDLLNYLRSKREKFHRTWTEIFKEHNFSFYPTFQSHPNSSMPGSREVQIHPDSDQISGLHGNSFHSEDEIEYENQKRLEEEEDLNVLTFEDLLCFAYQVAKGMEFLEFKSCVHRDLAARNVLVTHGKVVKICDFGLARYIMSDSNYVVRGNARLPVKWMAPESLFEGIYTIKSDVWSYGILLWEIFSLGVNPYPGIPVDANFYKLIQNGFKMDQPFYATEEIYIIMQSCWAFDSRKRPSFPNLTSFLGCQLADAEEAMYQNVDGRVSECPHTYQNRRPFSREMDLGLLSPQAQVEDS

[6] = target: Vascular endothelial growth factor receptor 3 (Homo sapiens) (UniProt P35916); details: at 0.1 µM
[7] = target: Vascular endothelial growth factor receptor 3 (Homo sapiens) (UniProt P35916); details: at 1 µM
[8] = target: Macrophage colony-stimulating factor 1 receptor (Homo sapiens) (UniProt P07333); details: at 0.1 µM
[9] = target: Macrophage colony-stimulating factor 1 receptor (Homo sapiens) (UniProt P07333); details: at 1 µM
[10] = target: Tyrosine-protein kinase Fyn (Homo sapiens) (UniProt P06241); details: at 0.1 µM
Sequence of Tyrosine-protein kinase Fyn (Homo sapiens) (P06241 2-537 limits assumed): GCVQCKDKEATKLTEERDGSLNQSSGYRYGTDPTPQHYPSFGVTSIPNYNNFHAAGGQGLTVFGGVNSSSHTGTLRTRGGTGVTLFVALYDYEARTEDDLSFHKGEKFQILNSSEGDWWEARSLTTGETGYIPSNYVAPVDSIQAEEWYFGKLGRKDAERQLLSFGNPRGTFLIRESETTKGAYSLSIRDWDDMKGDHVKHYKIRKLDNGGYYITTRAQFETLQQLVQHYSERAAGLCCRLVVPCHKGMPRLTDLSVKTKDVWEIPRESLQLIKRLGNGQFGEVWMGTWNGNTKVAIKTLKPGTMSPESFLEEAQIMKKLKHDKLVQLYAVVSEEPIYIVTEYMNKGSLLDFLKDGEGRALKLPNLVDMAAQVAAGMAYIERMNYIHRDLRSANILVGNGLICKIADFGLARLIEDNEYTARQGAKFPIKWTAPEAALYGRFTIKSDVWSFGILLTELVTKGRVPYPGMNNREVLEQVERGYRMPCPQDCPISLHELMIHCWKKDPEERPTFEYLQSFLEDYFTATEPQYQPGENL

Sequence of Serine/threonine-protein kinase PLK1 (Homo sapiens) (P53350 whole entry): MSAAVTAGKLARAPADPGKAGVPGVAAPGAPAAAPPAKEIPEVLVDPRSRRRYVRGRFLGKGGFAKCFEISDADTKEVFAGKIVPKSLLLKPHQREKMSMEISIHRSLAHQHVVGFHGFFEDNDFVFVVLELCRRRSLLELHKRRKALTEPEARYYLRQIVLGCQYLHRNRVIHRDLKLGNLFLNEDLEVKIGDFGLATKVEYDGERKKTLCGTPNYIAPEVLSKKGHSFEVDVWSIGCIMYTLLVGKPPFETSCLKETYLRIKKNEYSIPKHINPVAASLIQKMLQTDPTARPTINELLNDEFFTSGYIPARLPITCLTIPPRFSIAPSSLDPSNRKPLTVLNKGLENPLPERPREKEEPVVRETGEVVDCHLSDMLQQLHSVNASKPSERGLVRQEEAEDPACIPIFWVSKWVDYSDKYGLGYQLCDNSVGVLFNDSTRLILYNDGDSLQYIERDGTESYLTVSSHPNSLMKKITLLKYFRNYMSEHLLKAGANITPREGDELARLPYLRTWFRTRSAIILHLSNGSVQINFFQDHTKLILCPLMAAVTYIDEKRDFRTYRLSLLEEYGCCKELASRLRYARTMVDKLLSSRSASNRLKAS
Sequence of Macrophage colony-stimulating factor 1 receptor (Homo sapiens) (P07333 whole entry): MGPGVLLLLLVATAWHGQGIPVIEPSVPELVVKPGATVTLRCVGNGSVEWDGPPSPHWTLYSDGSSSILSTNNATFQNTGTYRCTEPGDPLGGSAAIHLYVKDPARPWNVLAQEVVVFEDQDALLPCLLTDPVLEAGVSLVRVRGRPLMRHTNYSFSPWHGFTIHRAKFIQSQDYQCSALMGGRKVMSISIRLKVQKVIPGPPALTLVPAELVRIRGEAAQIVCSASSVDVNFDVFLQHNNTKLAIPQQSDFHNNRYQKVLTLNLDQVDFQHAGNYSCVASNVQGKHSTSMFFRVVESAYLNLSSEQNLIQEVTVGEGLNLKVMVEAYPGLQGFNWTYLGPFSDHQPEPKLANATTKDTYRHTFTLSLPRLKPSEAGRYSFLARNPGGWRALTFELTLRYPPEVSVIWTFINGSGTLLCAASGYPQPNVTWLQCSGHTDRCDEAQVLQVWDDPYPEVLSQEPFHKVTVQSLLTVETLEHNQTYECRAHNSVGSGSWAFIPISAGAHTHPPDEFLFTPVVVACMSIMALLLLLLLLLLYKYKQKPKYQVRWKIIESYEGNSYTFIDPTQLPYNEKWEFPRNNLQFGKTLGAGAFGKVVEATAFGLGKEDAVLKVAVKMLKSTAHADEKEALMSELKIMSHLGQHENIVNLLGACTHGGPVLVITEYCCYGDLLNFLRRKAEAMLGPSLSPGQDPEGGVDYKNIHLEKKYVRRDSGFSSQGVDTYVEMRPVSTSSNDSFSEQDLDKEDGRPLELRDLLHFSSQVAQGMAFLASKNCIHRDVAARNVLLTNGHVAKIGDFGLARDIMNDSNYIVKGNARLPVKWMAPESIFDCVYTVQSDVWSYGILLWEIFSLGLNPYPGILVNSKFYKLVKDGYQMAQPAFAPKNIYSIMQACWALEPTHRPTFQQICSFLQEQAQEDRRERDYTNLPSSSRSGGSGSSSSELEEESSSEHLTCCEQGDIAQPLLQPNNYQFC
Sequence of Vascular endothelial growth factor receptor 3 (Homo sapiens) (P35916 whole entry): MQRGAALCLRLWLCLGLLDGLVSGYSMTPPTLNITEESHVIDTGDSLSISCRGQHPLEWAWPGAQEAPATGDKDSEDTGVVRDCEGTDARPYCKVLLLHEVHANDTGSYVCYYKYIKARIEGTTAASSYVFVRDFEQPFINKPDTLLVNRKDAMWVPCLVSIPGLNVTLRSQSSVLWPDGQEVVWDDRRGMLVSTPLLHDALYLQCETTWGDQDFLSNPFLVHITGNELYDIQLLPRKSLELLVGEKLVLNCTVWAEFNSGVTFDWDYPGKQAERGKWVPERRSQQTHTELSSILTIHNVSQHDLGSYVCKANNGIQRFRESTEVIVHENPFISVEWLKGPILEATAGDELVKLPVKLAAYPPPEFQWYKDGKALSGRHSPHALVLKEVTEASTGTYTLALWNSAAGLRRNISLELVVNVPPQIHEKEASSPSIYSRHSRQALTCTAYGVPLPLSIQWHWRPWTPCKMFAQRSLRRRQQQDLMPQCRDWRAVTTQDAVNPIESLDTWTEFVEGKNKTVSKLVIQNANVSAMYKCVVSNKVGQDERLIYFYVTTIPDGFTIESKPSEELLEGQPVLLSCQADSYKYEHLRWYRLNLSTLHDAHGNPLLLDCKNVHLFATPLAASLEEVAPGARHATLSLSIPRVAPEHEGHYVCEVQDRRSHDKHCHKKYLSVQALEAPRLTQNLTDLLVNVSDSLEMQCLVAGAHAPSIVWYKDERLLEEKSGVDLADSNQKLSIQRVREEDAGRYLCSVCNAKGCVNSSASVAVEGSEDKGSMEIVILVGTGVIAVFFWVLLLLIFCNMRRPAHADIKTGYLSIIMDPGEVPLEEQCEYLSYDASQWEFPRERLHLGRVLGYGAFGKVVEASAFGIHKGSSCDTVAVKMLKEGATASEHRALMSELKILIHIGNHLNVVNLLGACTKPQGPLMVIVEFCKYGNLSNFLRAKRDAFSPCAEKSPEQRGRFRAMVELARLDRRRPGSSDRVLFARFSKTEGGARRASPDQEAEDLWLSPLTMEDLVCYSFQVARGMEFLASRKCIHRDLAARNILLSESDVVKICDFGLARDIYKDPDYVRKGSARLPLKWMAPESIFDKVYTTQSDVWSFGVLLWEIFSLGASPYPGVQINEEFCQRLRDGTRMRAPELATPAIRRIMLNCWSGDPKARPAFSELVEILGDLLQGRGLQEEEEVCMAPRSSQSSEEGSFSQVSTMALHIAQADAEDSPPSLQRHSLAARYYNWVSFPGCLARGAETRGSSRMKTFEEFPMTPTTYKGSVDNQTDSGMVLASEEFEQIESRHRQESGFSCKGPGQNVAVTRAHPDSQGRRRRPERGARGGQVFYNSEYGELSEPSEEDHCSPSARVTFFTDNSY

| SMILES | inhibition [1] | inhibition [2] | inhibition [3] | inhibition [4] | inhibition [5] | inhibition [6] | inhibition [7] | inhibition [8] | inhibition [9] | inhibition [10] |
| --- | --- | --- | --- | --- | --- | --- | --- | --- | --- | --- |
| COc1cc2c(cc1Nc1nc(N3CCc4ccccc43)c3cc[nH]c3n1)N(C(=O)CN(C)C)CC2 | 0.78% | 5.82% | 25.4% | 7.66% | 2.32% | 12.9% | 13.7% | 1.41% | 2.14% | -1.37% |
| CCN1CCC(CC(=O)Nc2n[nH]c3nc(-c4cccs4)c(Br)cc23)CC1 | 0.2% | -3.36% | -3.47% | -6.26% | 10.7% | 1.17% | 2.51% | -2.02% | 0.93% | -0.42% |
| COc1ccc(-c2coc3ncnc(N)c23)cc1 | 6.24% | 3.82% | 3.47% | 10.9% | -3.79% | 0.69% | -0.08% | 4.17% | 2.83% | 0.65% |
| CCn1c(-c2nonc2N)nc2c(N3CCCC3)nccc21 | 1.67% | 1.87% | -0.08% | 9.05% | -4.08% | 2.79% | 3.38% | -0.51% | 0.02% | -0.01% |
| O=C(Nc1n[nH]c2nc(-c3ccco3)c(Br)cc12)C1CC1 | 3.52% | 4.46% | 4.35% | 4.94% | 5.36% | 1.95% | 9.43% | 0.44% | 1.78% | 3.33% |
| CCn1c(-c2nonc2N)nc2c(C#CC(C)(C)O)nc(OC[C@@H](N)c3ccccc3)cc21 | -5.29% | 7.34% | 0.17% | -3.32% | 2.58% | 17.4% | 68.9% | -0.21% | -0.91% | 2.28% |
| CS(=O)(=O)CCN(CC#N)Cc1ccc(-c2ccc3ncnc(Nc4ccc(OCc5cccc(F)c5)c(Cl)c4)c3c2)o1 | 3.24% | 4.17% | 2.97% | 2.64% | 0.21% | -3.53% | -8.49% | 1.14% | 5.44% | -3.25% |
| NS(=O)(=O)c1cccc(-c2ccc3c(NC(=O)C4CC4)n[nH]c3c2)c1 | 2.04% | 0.99% | -1.05% | -4.5% | -1.12% | 2.99% | 5.11% | -0.02% | 2.28% | 1.2% |
| O=C1NC(=O)C(N2CCc3ccccc32)=C1c1ccc(Cl)cc1 | 6.39% | 3.88% | 2.74% | 7.71% | 14.7% | 1.62% | 0.97% | 4.95% | 4.62% | 4.56% |
| N#Cc1c(NC(=O)c2cccc3ccccc23)sc2c1CCCC2 | 4.88% | 3.77% | 9.99% | 11.9% | -2.86% | 0.07% | -3.88% | 0.85% | 1.31% | 2.07% |
| COc1cc2ncn(-c3cc(OCc4ccccc4Cl)c(C(N)=O)s3)c2cc1OC | 55.5% | 93.8% | 96.3% | 2.78% | 9.43% | 11.9% | 54.8% | 1.91% | 23.7% | 2.79% |
| CN1CCC(C(=O)Nc2n[nH]c3nnc(-c4ccccc4)cc23)CC1 | 19.2% | 6.37% | 4.03% | 12.6% | -2.63% | 2.1% | 3.3% | 0.38% | 3.05% | 0.66% |
| O=C1NC(=O)C(c2ccccc2Cl)=C1Nc1cccc(O)c1 | -5.12% | 3.44% | 3.38% | 2.7% | 3.87% | 3.25% | 3.79% | -1.08% | 2.71% | 1.1% |
| CS(=O)(=O)CCNCc1ccc(-c2ccc3ncnc(Nc4ccc(OCc5cccc(F)c5)c(C(F)(F)F)c4)c3c2)o1 | 10.1% | 3.95% | 3.53% | 12.1% | 4.32% | -0.03% | -1.42% | 0.94% | -0.75% | 1.1% |
| Cc1cccc(-c2n[nH]cc2-c2ccc3ncccc3n2)n1 | 4.16% | 0.53% | 3.07% | 2.51% | -2.35% | 4.9% | 39.4% | 2.38% | 2.47% | 0.64% |
| Fc1cccc(COc2ccc(Nc3ncnc4cc(-c5ccc[nH]5)sc34)cc2Cl)c1 | 9.08% | 3.81% | 3.54% | 9.76% | 1.35% |  |  | 0.63% | 8.96% | -2.98% |
| COC(=O)Nc1nc2cc(Oc3cccc(NC(=O)Nc4cc(C(F)(F)F)ccc4F)c3)ccc2[nH]1 | 0.95% | 1.57% | 0.56% | 0.37% | 0.94% | 1.33% | 11.4% | 4.37% | 27.8% | 1.12% |
| NC(=O)c1cccc(Nc2nccc(Nc3cccc4[nH]ncc34)n2)c1 | 7.1% | -1.69% | 3.37% | -7.5% | 37.5% | 5.01% | 33.4% | 3.46% | 34.1% | 85.9% |
| CNC(=O)c1cncc(/C=C/c2c(Cl)cccc2Cl)c1 | 5.75% | 3.89% | 7.28% | 17% | -3.57% | -7.73% |  | 7.17% | 41.1% | 0.89% |
| Nc1ncnc2occ(-c3ccc(NC(=O)Nc4cc(C(F)(F)F)cc(C(F)(F)F)c4)cc3)c12 | -1.98% | 2.75% | 1.86% | 1.59% | 33.2% | 9.31% | 56.5% | 51.2% | 95.3% | 0.55% |
